This is an account of results in the supplement of paper PMC12669032.

In the first assay the test system is Roseburia intestinalis. Description: growth AUC relative to DMSO control (median of replicates) (fraction); higher = more growth (less inhibition), active = hit call of the paper. The following applies: 20 µM; 24 h. In short, it runs like this:
(§1)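 Hourly OD600 readings over 24 h tracked anaerobic gut bacterial monocultures grown at 37 °C in mGAM from OD600 0.05 with 20 µM compound (1% DMSO). After the minimum OD was set to 0, area under the growth curve was normalised to the plate median of solvent-only wells, or to row and column medians on the industrial chemical plate. Values are medians of three biological replicates grown on separate days.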
Consider `CCCCNC(=O)n1c(NC(=O)OC)nc2ccccc21`, for which the “growth AUC” value was 0.985 (inactive).
Same read-out and setting: the same measure for `C=CCC1=C(C)C(OC(=O)C2C(C=C(C)C)C2(C)C)CC1=O` (stereo not drawn): 0.968 (inactive); for `N#CCNC(=O)c1cnccc1C(F)(F)F`: 1 (inactive); for `Cc1cc(Cl)ccc1OCC(=O)O.O.[Na]`: 1.02 (inactive).
On the same count and under the same terms, the same measure for `CCCSC(=O)N(CCC)CCC`: 0.994 (inactive); for `Clc1cccc(Cl)c1Cl`: 0.972 (inactive).
Still for that read-out and setting: the result for `O=S(=O)(Oc1ccc(Cl)cc1)c1ccc(Cl)cc1` reads 0.948 (inactive); that for `OC(c1ccc(Cl)cc1)(c1cncnc1)c1ccccc1Cl` (stereo not drawn), 1 (inactive).
With `C#CCN1CC(=O)N(COC(=O)C2C(C=C(C)C)C2(C)C)C1=O` (mixture of isomers), the “growth AUC” value was 1.04 (inactive).
In the case of `CCN(CC)c1nc(C)cc(OP(=S)(OC)OC)n1`, the “growth AUC” value was 0.978 (inactive).
Same read-out and setting: the result for `CC(Oc1ccc(Cl)cc1Cl)C(=O)O` (stereo not drawn) reads 0.978 (inactive); that for `CNC(=O)O/N=C/C(C)(C)SC`, 1.03 (inactive); that for `O=C(OC1CCCCC1)c1ccccc1C(=O)OC1CCCCC1`, 0.983 (inactive).
On the same count and under the same terms, the result for `CC(C)(C)N(NC(=O)c1ccc(Cl)cc1)C(=O)c1ccccc1` reads 1.08 (inactive).
On the same count and under the same terms, the same measure for `O=S(=O)(c1ccc(Cl)cc1)c1cc(Cl)c(Cl)cc1Cl`: 0.989 (inactive); for `CCCSP(=S)(OCC)Oc1ccc(SC)cc1` (stereo not drawn): 1.06 (inactive); for `Cc1ccccc1C(=O)Nc1cccc(OC(C)C)c1`: 1.01 (inactive).
In the case of `CCS(=O)(=O)c1nc2ccccn2c1S(=O)(=O)NC(=O)Nc1nc(OC)cc(OC)n1`, the “growth AUC” value is 1.01 (inactive).
The same measure, in the same setting: the same measure for `CCS(=O)(=O)Oc1ccc2c(c1)C(C)(C)CO2`: 1.04 (inactive); for `COC(=O)NS(=O)(=O)c1ccc(N)cc1`: 0.929 (inactive); for `CCCCOC(=O)[C@@H](C)Oc1ccc(Oc2ccc(C#N)cc2F)cc1`: 0.997 (inactive).
Still for that read-out and setting: the same measure for `CC(Cc1ccc(C(C)(C)C)cc1)CN1C[C@@H](C)O[C@@H](C)C1` (stereo partly drawn): 1.06 (inactive); for `N#Cc1c(O)c(Cl)c(Cl)c(C#N)c1Cl`: 1.06 (inactive); for `CNC(=O)Oc1cc(C)c(S(C)=O)c(C)c1` (stereo not drawn): 0.965 (inactive).
Consider `Oc1c(Cl)c(Cl)cc(Cl)c1Cl`, for which the “growth AUC” value was 0.978 (inactive).
For `CNC1=C(c2cccc(C(F)(F)F)c2)C(=O)C(c2ccccc2)O1` (stereo not drawn), the “growth AUC” value is 1.04 (inactive).
As for `CC(C)CC(C)c1sccc1NC(=O)c1cn(C)nc1C(F)(F)F` (stereo not drawn), the “growth AUC” value was 0.998 (inactive).
The same measure, in the same setting: the same measure for `CC1(C)C(/C=C(\Cl)c2ccc(Cl)cc2)C1C(=O)OC(C#N)c1ccc(F)c(Oc2ccccc2)c1` (stereo not drawn): 1.07 (inactive).
Same read-out and setting: the result for `c1coc(-c2nc3ccccc3[nH]2)c1` reads 1.04 (inactive); that for `O=CNC(N1CCN(C(NC=O)C(Cl)(Cl)Cl)CC1)C(Cl)(Cl)Cl` (stereo not drawn), 0.934 (inactive).
Same read-out and setting: the result for `COP(=S)(OC)Oc1cc(Cl)c(I)cc1Cl` reads 0.974 (inactive).
In the case of `CC(C)N(C(=O)COc1nnc(C(F)(F)F)s1)c1ccc(F)cc1`, the “growth AUC” value is 1.01 (inactive).
Same read-out and setting: the same measure for `CCCCC(C#N)(Cn1cncn1)c1ccc(Cl)cc1` (stereo not drawn): 0.94 (inactive); for `CCc1nn(C)c(C(=O)NCc2ccc(Oc3ccc(C)cc3)cc2)c1Cl`: 0.924 (inactive).
Still for that read-out and setting: the result for `CCCOC(=O)c1ccccc1C(=O)OCCC` reads 1.1 (inactive); that for `COCC(=O)N(c1c(C)cccc1C)N1CCOC1=O`, 0.994 (inactive); that for `NC(=O)/N=C1/SCCN1Cc1ccc(Cl)nc1`, 0.989 (inactive).
Consider `Oc1ccccc1-c1ccccc1`, for which the “growth AUC” value is 0.939 (inactive).
Still for that read-out and setting: the same measure for `CCNc1nc(NC(C)C(C)C)nc(SC)n1` (stereo not drawn): 1.04 (inactive).

A further assay has as its system Streptococcus salivarius. The assay is described as above. The following applies: 20 µM; 24 h. A digest of the protocol: as §1
Regarding `CCCCNC(=O)n1c(NC(=O)OC)nc2ccccc21`, the “growth AUC” value is 0.999 (inactive).
The same measure, in the same setting: the same measure for `C=CCC1=C(C)C(OC(=O)C2C(C=C(C)C)C2(C)C)CC1=O` (stereo not drawn): 0.986 (inactive).
The same measure, in the same setting: the same measure for `N#CCNC(=O)c1cnccc1C(F)(F)F`: 0.995 (inactive).
The same measure, in the same setting: the result for `Cc1cc(Cl)ccc1OCC(=O)O.O.[Na]` reads 0.986 (inactive); that for `CCCSC(=O)N(CCC)CCC`, 1.04 (inactive); that for `Clc1cccc(Cl)c1Cl`, 1.06 (inactive).
Regarding `O=S(=O)(Oc1ccc(Cl)cc1)c1ccc(Cl)cc1`, the “growth AUC” value was 0.983 (inactive).
The same measure, in the same setting: the same measure for `OC(c1ccc(Cl)cc1)(c1cncnc1)c1ccccc1Cl` (stereo not drawn): 0.939 (inactive); for `C#CCN1CC(=O)N(COC(=O)C2C(C=C(C)C)C2(C)C)C1=O` (mixture of isomers): 0.943 (inactive); for `CCN(CC)c1nc(C)cc(OP(=S)(OC)OC)n1`: 0.975 (inactive).
Still for that read-out and setting: the same measure for `CC(Oc1ccc(Cl)cc1Cl)C(=O)O` (stereo not drawn): 0.981 (inactive).
`CNC(=O)O/N=C/C(C)(C)SC`: the “growth AUC” value is 1.06 (inactive).
On the same count and under the same terms, the same measure for `O=C(OC1CCCCC1)c1ccccc1C(=O)OC1CCCCC1`: 1 (inactive); for `CC(C)(C)N(NC(=O)c1ccc(Cl)cc1)C(=O)c1ccccc1`: 0.987 (inactive); for `O=S(=O)(c1ccc(Cl)cc1)c1cc(Cl)c(Cl)cc1Cl`: 0.999 (inactive).
Consider `CCCSP(=S)(OCC)Oc1ccc(SC)cc1` (stereo not drawn), for which the “growth AUC” value is 0.93 (inactive).
Turning to `Cc1ccccc1C(=O)Nc1cccc(OC(C)C)c1`, the “growth AUC” value was 0.988 (inactive).
For `CCS(=O)(=O)c1nc2ccccn2c1S(=O)(=O)NC(=O)Nc1nc(OC)cc(OC)n1`, the “growth AUC” value is 1.03 (inactive).
On the same count and under the same terms, the result for `CCS(=O)(=O)Oc1ccc2c(c1)C(C)(C)CO2` reads 1.03 (inactive); that for `COC(=O)NS(=O)(=O)c1ccc(N)cc1`, 0.893 (inactive); that for `CCCCOC(=O)[C@@H](C)Oc1ccc(Oc2ccc(C#N)cc2F)cc1`, 0.954 (inactive).
For the compound `CC(Cc1ccc(C(C)(C)C)cc1)CN1C[C@@H](C)O[C@@H](C)C1` (stereo partly drawn), the “growth AUC” value was 0.999 (inactive).
Still for that read-out and setting: the same measure for `N#Cc1c(O)c(Cl)c(Cl)c(C#N)c1Cl`: 1 (inactive); for `CNC(=O)Oc1cc(C)c(S(C)=O)c(C)c1` (stereo not drawn): 1.01 (inactive).
Consider `Oc1c(Cl)c(Cl)cc(Cl)c1Cl`, for which the “growth AUC” value was 0.869 (inactive).
The same measure, in the same setting: the result for `CNC1=C(c2cccc(C(F)(F)F)c2)C(=O)C(c2ccccc2)O1` (stereo not drawn) reads 0.988 (inactive); that for `CC(C)CC(C)c1sccc1NC(=O)c1cn(C)nc1C(F)(F)F` (stereo not drawn), 0.984 (inactive).
For `CC1(C)C(/C=C(\Cl)c2ccc(Cl)cc2)C1C(=O)OC(C#N)c1ccc(F)c(Oc2ccccc2)c1` (stereo not drawn), the “growth AUC” value is 1.03 (inactive).
Still for that read-out and setting: the same measure for `c1coc(-c2nc3ccccc3[nH]2)c1`: 0.984 (inactive); for `O=CNC(N1CCN(C(NC=O)C(Cl)(Cl)Cl)CC1)C(Cl)(Cl)Cl` (stereo not drawn): 0.982 (inactive); for `COP(=S)(OC)Oc1cc(Cl)c(I)cc1Cl`: 0.936 (inactive).
Take `CC(C)N(C(=O)COc1nnc(C(F)(F)F)s1)c1ccc(F)cc1`: the “growth AUC” value was 0.949 (inactive).
Still for that read-out and setting: the result for `CCCCC(C#N)(Cn1cncn1)c1ccc(Cl)cc1` (stereo not drawn) reads 0.993 (inactive); that for `CCc1nn(C)c(C(=O)NCc2ccc(Oc3ccc(C)cc3)cc2)c1Cl`, 0.986 (inactive).
The same measure, in the same setting: the same measure for `CCCOC(=O)c1ccccc1C(=O)OCCC`: 1.01 (inactive); for `COCC(=O)N(c1c(C)cccc1C)N1CCOC1=O`: 1 (inactive); for `NC(=O)/N=C1/SCCN1Cc1ccc(Cl)nc1`: 1.04 (inactive).
On the same count and under the same terms, the result for `Oc1ccccc1-c1ccccc1` reads 1.04 (inactive); that for `CCNc1nc(NC(C)C(C)C)nc(SC)n1` (stereo not drawn), 0.97 (inactive).
